Assay [1] can be described thus: NCI Yeast Anticancer Drug Screen. Data for the rad50 strain (AID 155).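 Also: 0% = growth of vehicle-only cultures of the same strain.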 The conditions noted are these: S. cerevisiae rad50 strain growth inhibition; at 50.0 µM; hits give high values. An outline of the steps:
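DNA repair mutant yeast, compound exposure, growth read-out; inhibition is taken relative to vehicle.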

A short description of assay [2]: NCI Yeast Anticancer Drug Screen. Data for the mec2-1 strain (AID 157). Particulars: S. cerevisiae mec2-1 strain, at 50.0 µM, hits give high values. In a few lines:
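Growth inhibition is read against vehicle-treated controls after compound exposure of the mec2-1 yeast strain, which is defective in DNA damage repair or cell cycle control.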

Assay [3] can be described thus: NCI Yeast Anticancer Drug Screen. Data for the sgs1 mgt1 strain (AID 161).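 Also: 0% = growth of cultures given vehicle only.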 The conditions noted are these: S. cerevisiae sgs1 mgt1 strain, at 50.0 µM, hits give high values. In a few lines: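 Compounds are added to genetically altered yeast, and growth is compared with cultures given vehicle alone to give percent inhibition.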
A short description of assay [4]: NCI Yeast Anticancer Drug Screen. Data for the cln2 rad14 strain (AID 165).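 Also: 0% = growth equal to vehicle treated cultures.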 The conditions noted are these: S. cerevisiae cln2 rad14 strain, at 50.0 µM, hits give high values. An outline of the steps:
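Growth inhibition, relative to vehicle-treated controls, is the read-out. The test organism is a yeast strain with defined genetic alterations, cln2 rad14.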

Assay [5] can be described thus: NCI Yeast Anticancer Drug Screen. Data for the bub3 strain (AID 167). Particulars: S. cerevisiae bub3 mutant strain, at 50.0 µM, hits give high values. An outline of the steps: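 In this screen, a yeast mutant lacking normal mitotic checkpoint function is challenged with compound. Relative growth versus vehicle gives the inhibition value.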
A short description of assay [6]: NCI Yeast Anticancer Drug Screen. Data for the mlh1 rad18 strain (AID 175). Particulars: S. cerevisiae mlh1 rad18 strain growth inhibition; at 50.0 µM; hits give high values. In a few lines: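 Cells of a genetically altered yeast strain, deficient in DNA damage repair, were treated with compound. Their growth was then compared with that of vehicle-treated cultures to give inhibition.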

SMILES strings stand for the structures. About 79,000 compounds went through this panel and 15% of them were active in at least one assay; those are over-represented in the sample as a whole. Values without a mark were called inactive. Active and inactive are the calls of the source. Rule as the data show it: active = growth inhibition above about 70%; inactive = the rest.

On to `Nc1ccc2cc(S(=O)(=O)O)cc(S(=O)(=O)O)c2c1`, for which the growth inhibition in assay [1] is 39.3%; in assay [2], -5.2%; in assay [3] it was 6.6%; in assay [4] it was -18.9%; in assay [5], -0.15%; in assay [6], 31.8%.
With `O=S(=O)(NOCCCCONS(=O)(=O)c1ccccc1)c1ccccc1`, the growth inhibition in assay [1] is 27.6%; in assay [2], 17.6%; in assay [3] it was 11.2%; in assay [4] it was 92.1% (active); in assay [5] it was 26.3%; in assay [6], -6.15%.
On to `O=C(N=Nc1c(O)[nH]c2c(Cl)cc(Cl)cc12)c1ccccc1O`, for which the growth inhibition in assay [1] is -1.1%; in assay [2] it was -0.55%; in assay [3], -9.5%; in assay [4], 12.5%; in assay [5], -8.95%; in assay [6] it was 3.85%.
In the case of `CN=C(N)SCCSC(N)=NC`, the growth inhibition is -12.3% in assay [1]; -18.2% in assay [2]; 0.25% in assay [3]; -13.5% in assay [4]; 11.5% in assay [5]; -5.15% in assay [6].
As to `O=C(Oc1ccc(-c2ccc([N+](=O)[O-])cc2)cc1)c1ccccc1`, the growth inhibition in assay [1] was 29.8%; in assay [2] it was 3.9%; in assay [3], 17%; in assay [4], 15.4%; in assay [5], 19.9%; in assay [6], 8.25%.
Consider `CC(=O)N(CCc1ccccc1)C(C)(C#N)c1ccccc1` (stereo unspecified), for which the growth inhibition in assay [1] is -0.2%; in assay [2] it was 4%; in assay [3], -30.9%; in assay [4], -22.4%; in assay [5], -12.2%; in assay [6], -29.4%.
On to `C=CCCCC1(c2ccccc2)C(=O)Oc2ccccc21` (stereo unspecified), for which the growth inhibition in assay [1] is 29.6%; in assay [2], 2.55%; in assay [3] it was -0.55%; in assay [4], 15.6%; in assay [5], 12.8%; in assay [6], -2.75%.
Turning to `C1=NCCCCCCCN=Cc2ccccc2NCCNc2ccccc21`, the growth inhibition in assay [1] was 29.1%; in assay [2], 23.8%; in assay [3], 20.4%; in assay [4], 32.4%; in assay [5] it was 38.3%; in assay [6], 44.6%.
`CC(Oc1ccccc1-c1ccccc1)C(=O)O` (stereo unspecified): the growth inhibition in assay [1] is 6.95%; in assay [2], -22.2%; in assay [3] it was -5.9%; in assay [4], 5.45%; in assay [5], -1.9%; in assay [6], 15.1%.
On to `CCCCNC(=S)C(=S)NCCCC`, for which the growth inhibition in assay [1] was 10.7%; in assay [2], -0.3%; in assay [3], 0.05%; in assay [4], 26.9%; in assay [5], 17.4%; in assay [6], -11.2%.
In the case of `O=P(O)(c1cc(Cl)cc(Cl)c1)c1cc(Cl)cc(Cl)c1`, the growth inhibition in assay [1] was 2.05%; in assay [2], -7.45%; in assay [3], 10.2%; in assay [4], -5.1%; in assay [5] it was -7.1%; in assay [6], -4.5%.
Regarding `COc1ccc(CCN=C(C)c2cc(Cl)cc(Cl)c2O)cc1OC`, the growth inhibition in assay [1] is 31.1%; in assay [2], 16.2%; in assay [3], 7%; in assay [4], 19.3%; in assay [5], -0.4%; in assay [6], 13.9%.
As to `CCCCCCCCNCC(=O)O`, the growth inhibition in assay [1] was -20%; in assay [2], -21.6%; in assay [3] it was -5.35%; in assay [4], 3.05%; in assay [5] it was -13.1%; in assay [6] it was -12.9%.
For the compound `Cc1ccc(Cl)cc1NC(=O)/C=C/c1ccccc1`, the growth inhibition in assay [1] is 3.05%; in assay [2] it was 8.4%; in assay [3] it was 6.4%; in assay [4], -7.35%; in assay [5], 10.5%; in assay [6], 18.6%.
On to `Cc1ccc(/C=c2\cc3oc(=O)c4cccc(c4-3)c2=O)cc1`, for which the growth inhibition in assay [1] is -5.3%; in assay [2], 18.1%; in assay [3], 58.6%; in assay [4], 23.6%; in assay [5], 44%; in assay [6], 19.1%.
With `CCCCCCCCCCCn1cnc2c(=S)nc[nH]c21`, the growth inhibition is 0.25% in assay [1]; 5.3% in assay [2]; -17.1% in assay [3]; 20.7% in assay [4]; -21.2% in assay [5]; -21.2% in assay [6].
On to `Cc1cc(N)ccc1N=Nc1ccc(Sc2ccc(N=Nc3c(S(=O)(=O)O)cc4cc(S(=O)(=O)O)c(N=Nc5ccc([N+](=O)[O-])cc5)c(N)c4c3O)cc2)cc1`, for which the growth inhibition in assay [1] is -77%; in assay [2], -27.9%; in assay [3], -32.4%; in assay [4], -95.8%; in assay [5] it was -65.8%; in assay [6], -27.9%.
On to `CC(=O)Oc1ccc(/C=N\N(C)CN(C)/N=C/c2ccc(OC(C)=O)cc2)cc1`, for which the growth inhibition is 14% in assay [1]; -9.65% in assay [2]; 31.6% in assay [3]; 18.4% in assay [4]; 1.65% in assay [5]; 17.7% in assay [6].
As to `CC(=O)Nc1ccccc1C`, the growth inhibition in assay [1] is 11.9%; in assay [2], -7.1%; in assay [3], -0.55%; in assay [4], -5.65%; in assay [5], 5.2%; in assay [6], 3.05%.
`CN1CCN(c2c3c(nc4ccccc24)CCCC3)CC1`: the growth inhibition in assay [1] is -6.45%; in assay [2], 2%; in assay [3], -2.4%; in assay [4] it was -40.2%; in assay [5], -10.3%; in assay [6], -22%.
`Cc1csc(=S)n1C`: the growth inhibition in assay [1] is -15.2%; in assay [2], -3.2%; in assay [3], -17.6%; in assay [4] it was -5.8%; in assay [5] it was -12%; in assay [6], 0.4%.

The record behind these values is PubChem BioAssay (NCI).
